# Experimental data from the supplement of paper PMC8728848.
# This excerpt belongs to a sample that is enriched for the strongest signals.
# B1: Flo1 (Saccharomyces cerevisiae), P32768 (protein)
# chain: SGATEACLPAGQRKSGMNINFYQYSLKDSSTYSNAAYMAYGYASKTKLGSVGGQTDISIDYNIPCVSSSGTFPCPQEDSYGNWGCKGMGACSNSQGIAYWSTDLFGFYTTPTNVTLEMTGYFLPPQTGSYTFKFATVDDSAILSVGGATAFNCCAQQQPPITSTNFTIDGIKPWGGSLPPNIEGTVYMYAGYYYPMKVVYSNAVSWGTLPISVTLPDGTTVSDDFEGYVYSFDDDLSQSNCTVPDPSNY
# Experiments:
# Assay in all cases: glycan array binding signal (z-score within array); higher = stronger binding
# Details in all cases: glycan notation: IUPAC condensed, linker removed
# [1] = biological target: Fuc(a1-2)Gal(b1-3)GalNAc(b1-4)[Neu5Ac(a2-3)]Gal(b1-4)Glc
# Method in brief: (§1)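 The binding signal is a Z-score computed within each array and averaged over linkers. Arrays of the same protein sequence at different concentrations or buffers were also averaged together. Data originate from 3228 arrays in the Consortium for Functional Glycomics database, kept only where the protein sequence was available.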
# [2] = biological target: Fuc(a1-2)Gal(b1-3)GlcNAc(b1-2)Man(a1-3)[Fuc(a1-2)Gal(b1-3)GlcNAc(b1-2)Man(a1-6)]Man(b1-4)GlcNAc(b1-4)[Fuc(a1-6)]GlcNAc
# Method in brief: as §1
# [3] = biological target: Fuc(a1-2)Gal(b1-3)[Fuc(a1-4)]GlcNAc(b1-2)Man(a1-3)[Fuc(a1-2)Gal(b1-3)[Fuc(a1-4)]GlcNAc(b1-2)Man(a1-3)]Man(b1-4)GlcNAc(b1-4)GlcNAc
# Method in brief: as §1
# [4] = biological target: Fuc(a1-2)Gal(b1-3)[Fuc(a1-4)]GlcNAc(b1-2)Man(a1-3)[Fuc(a1-2)Gal(b1-3)[Fuc(a1-4)]GlcNAc(b1-2)Man(a1-6)]Man(b1-4)GlcNAc(b1-4)GlcNAc
# Method in brief: as §1
# [5] = biological target: Fuc(a1-2)Gal(b1-4)Fuc(a1-3)]GlcNAc(b1-2)Man(a1-3)[Fuc(a1-2)Gal(b1-4)[Fuc(a1-3)]GlcNAc(b1-2)Man(a1-6)]Man(b1-4)GlcNAc(b1-4)GlcNAc
# Method in brief: as §1
# [6] = biological target: Fuc(a1-2)Gal(b1-4)[Fuc(a1-3)]GlcNAc(b1-2)Man(a1-3)[Fuc(a1-2)Gal(b1-4)[Fuc(a1-3)]GlcNAc(b1-2)Man(a1-6)]Man(b1-4)GlcNAc(b1-4)GlcNAc
# Method in brief: as §1
# [7] = biological target: Fuc(a1-2)[Gal(a1-3)]Gal(b1-3)GlcNAc(b1-3)GalNAc
# Method in brief: as §1
# [8] = biological target: Fuc(a1-2)[Gal(a1-3)]Gal(b1-4)GlcNAc(b1-2)Man(a1-3)[Fuc(a1-2)[Gal(a1-3)]Gal(b1-4)GlcNAc(b1-2)Man(a1-6)]Man(b1-4)GlcNAc(b1-4)[Fuc(a1-6)]GlcNAc
# Method in brief: as §1
# [9] = biological target: Fuc(a1-2)[Gal(a1-3)]Gal(b1-4)GlcNAc(b1-3)[Fuc(a1-2)[Gal(a1-3)]Gal(b1-4)GlcNAc(b1-6)]GalNAc
# Method in brief: as §1
# [10] = biological target: Fuc(a1-2)[Gal(a1-3)]Gal(b1-4)[Fuc(a1-3)]Glc
# Method in brief: as §1
# [11] = biological target: Fuc(a1-2)[GalNAc(a1-3)]Gal
# Method in brief: as §1
# [12] = biological target: Fuc(a1-2)[GalNAc(a1-3)]Gal(b1-3)GalNAc(a1-3)[Fuc(a1-2)]Gal(b1-4)GlcNAc
# Method in brief: as §1
# [13] = biological target: Fuc(a1-2)[GalNAc(a1-3)]Gal(b1-4)Glc
# Method in brief: as §1
# [14] = biological target: Fuc(a1-3)[Gal3S(b1-4)]Glc
# Method in brief: as §1
# [15] = biological target: Gal(b1-3)GalNAc(a1-3)[Fuc(a1-2)]Gal(b1-4)GlcNAc
# Method in brief: as §1
# [16] = biological target: Gal(b1-3)GlcNAc(b1-2)Man(a1-3)[GlcNAc(b1-4)][Gal(b1-3)GlcNAc(b1-2)Man(a1-6)]Man(b1-4)GlcNAc(b1-4)GlcNAc
# Method in brief: as §1
# [17] = biological target: Gal(b1-3)GlcNAc(b1-3)Gal(b1-4)GlcNAc(b1-3)Gal(b1-4)GlcNAc(b1-2)[Gal(b1-3)GlcNAc(b1-3)Gal(b1-4)GlcNAc(b1-3)Gal(b1-4)GlcNAc(b1-6)]Man(a1-6)[Gal(b1-3)GlcNAc(b1-3)Gal(b1-4)GlcNAc(b1-3)Gal(b1-4)GlcNAc(b1-2)Man(a1-3)]Man(b1-4)GlcNAc(b1-4)[Fuc(a1-6)]GlcNAc
# Method in brief: as §1
# [18] = biological target: Gal(b1-3)GlcNAc(b1-3)Gal(b1-4)[Fuc(a1-3)]GlcNAc
# Method in brief: as §1
# [19] = biological target: Gal(b1-3)[Fuc(a1-4)]GlcNAc(b1-2)Man
# Method in brief: as §1
# [20] = biological target: Gal(b1-4)GalNAc(b1-3)[Fuc(a1-2)]Gal(b1-4)GlcNAc
# Method in brief: as §1
# [21] = biological target: Gal(b1-4)GlcNAc(b1-2)Man(a1-3)[Gal(b1-4)GlcNAc(b1-2)Man(a1-6)]Man(b1-4)GlcNAc(b1-4)GlcNAc
# Method in brief: as §1
# [22] = biological target: Gal(b1-4)GlcNAc(b1-2)Man(a1-6)[Man(a1-3)]Man(b1-4)GlcNAc(b1-4)GlcNAc
# Method in brief: as §1
# [23] = biological target: Gal(b1-4)GlcNAc(b1-2)[Gal(b1-4)GlcNAc(b1-4)]Man(a1-3)[Gal(b1-4)GlcNAc(b1-2)Man(a1-6)]Man(b1-4)GlcNAc(b1-4)GlcNAc
# Method in brief: as §1
# [24] = biological target: Gal(b1-4)GlcNAc(b1-2)[Gal(b1-4)GlcNAc(b1-4)]Man(a1-3)[Gal(b1-4)GlcNAc(b1-2)[Gal(b1-4)GlcNAc(b1-6)]Man(a1-6)]Man(b1-4)GlcNAc(b1-4)GlcNAc
# Method in brief: as §1
# [25] = biological target: Gal(b1-4)GlcNAc(b1-2)[Gal(b1-4)GlcNAc(b1-4)]Man(a1-3)[GlcNAc(b1-4)][Gal(b1-4)GlcNAc(b1-2)Man(a1-6)]Man(b1-4)GlcNAc(b1-4)GlcNAc
# Method in brief: as §1
# [26] = biological target: Gal(b1-4)GlcNAc(b1-3)Gal(b1-3)GalNAc
# Method in brief: as §1
# [27] = biological target: Gal(b1-4)GlcNAc(b1-3)Gal(b1-4)GlcNAc(b1-2)Man(a1-3)[Gal(b1-4)GlcNAc(b1-3)Gal(b1-4)GlcNAc(b1-2)Man(a1-6)]Man(b1-4)GlcNAc(b1-4)[Fuc(a1-6)]GlcNAc
# Method in brief: as §1
binder,measurement,setting,value
B1,glycan array binding signal (z-score),[1],-0.19
same,glycan array binding signal (z-score),[2],1.41
same,glycan array binding signal (z-score),[3],-0.362
same,glycan array binding signal (z-score),[4],2.44
same,glycan array binding signal (z-score),[5],3.01
same,glycan array binding signal (z-score),[6],2.48
same,glycan array binding signal (z-score),[7],2.18
same,glycan array binding signal (z-score),[8],3.01
same,glycan array binding signal (z-score),[9],0.353
same,glycan array binding signal (z-score),[10],-0.047
same,glycan array binding signal (z-score),[11],-0.514
same,glycan array binding signal (z-score),[12],0.065
same,glycan array binding signal (z-score),[13],0.017
same,glycan array binding signal (z-score),[14],0.119
same,glycan array binding signal (z-score),[15],-0.653
same,glycan array binding signal (z-score),[16],1.05
same,glycan array binding signal (z-score),[17],2.69
same,glycan array binding signal (z-score),[18],-0.364
same,glycan array binding signal (z-score),[19],2.33
same,glycan array binding signal (z-score),[20],0.699
same,glycan array binding signal (z-score),[21],-0.067
same,glycan array binding signal (z-score),[22],0.098
same,glycan array binding signal (z-score),[23],-0.087
same,glycan array binding signal (z-score),[24],0.251
same,glycan array binding signal (z-score),[25],0.797
same,glycan array binding signal (z-score),[26],-0.714
same,glycan array binding signal (z-score),[27],8.23
